The panel holds about 83,000 compounds, 20% with a hit somewhere; the sample as a whole holds those more often.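 Method: cells in 96-well plates; compound added at one concentration; 48 h incubation; percent growth measured; values under 10 scored active.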 Values without a mark were called inactive. The source made the active and inactive calls.

In the assay the test system is MCF7 breast. Description: NCI-60 one-dose screen, 48 h (100 = growth as untreated, 0 = no growth, -100 = all killed). The settings on record: 10 µM unless noted. As for the experimental part: Growth inhibition of the MCF7 human tumor cell line is measured as a screen for anti-cancer activity. Cells are grown in 96 well plates and exposed to the test compound for 48 hours. Compounds are tested at a single concentration, which is 10^-5 M for most compounds. The reported endpoint is percent growth (GI% or GIPRCNT), where numbers from 0 - 100% represent growth inhibition, and numbers from -100% - 0 represent cell death. For example, a value of 40 represents 60% growth inhibition. A value of 0 means no net growth occurred over the course of the experiment. A value of -40 indicates 40% of cells at the beginning of the experiment died by the end of the experiment. A value of -100 means all cells are dead at the end of the experiment.
NCI-60 Human Tumor Cell Lines Screen was performed using the standard one-dose NCI protocol, which is described in more detail at https://dtp.cancer.gov/discovery_development/nci-60/default.htm.
Compounds with GIPRCNT values below 10 were considered active. Activity score was based on GIPRCNT using the following formula: […]
Score is 0 for GIPRCNT values of 100 or above, 50 for GIPRCNT values of 0, and 100 for GIPRCNT values of -100.
As to `CCN(CC)CCCNc1nc(C)cc(Nc2ccc3nc(C)cc(N)c3c2)n1`, the growth is 92.8%.

For `Nc1c(C(=O)Nc2ccccc2)sc2nc3c(cc12)CN(Cc1ccccc1)CC3`, the growth is 77.9%. Turning to `CC(=O)Nc1nc(C(=O)N2N=C(C)/C(=C/c3ccc(Cl)cc3)C2=O)cs1`, the growth was 94.4%. As for `COc1c(NC[C@H]2OC(O)[C@H](O)[C@@H](O)[C@@H]2O)c(=O)c1=O` (stereo not given in full), the growth is 103%.

With `CCOC(=O)C(Cc1ccccc1)n1c(O)c(C=Nc2ccc(C(=O)OCCN(CC)CC)cc2)sc1=O` (stereo not given), the growth was 74.5%. `COc1ccc(C2SCC(=O)N2NC(=O)c2ccc(NC(=O)c3ccccn3)cc2)cc1OC` (stereo not given): the growth was 104%.

Turning to `C=C1C(=O)O[C@H]2[C@H]1CC/C(Cn1cc(-c3ccc(N)cc3)nn1)=C\CC[C@@]1(C)O[C@@H]21`, the growth is 2.62% (active).

Take `COc1ccc(/C=C2\CCCC3=C2NC(C)=NC3c2ccc(OC)c(OC)c2)cc1OC` (stereo not given): the growth is 26.3%. Turning to `Nc1c(C(=O)Nc2ccccc2)sc2nc3c(cc12)CCC3`, the growth was 51.8%. On to `CCN(CC)CCSc1c2ccc(Cl)cc2nc2ccc(OC)cc12`, for which the growth was 33.8%. As for `Cc1cccc(-n2c(C)nc3ccc(NC(=O)NCCCl)cc3c2=O)c1`, the growth was 86.1%. As for `COc1ccc(-c2nc3sccn3c2-c2ccnc(NCCCNS(=O)(=O)c3ccc4ccccc4c3)n2)cc1`, the growth is 52.2%. On to `CCCCCC(=O)OCc1ccccc1`, for which the growth was 97.4%. `CCCCC(N)(C(=O)O)C1CCCC1` (stereo not given): the growth was 91.4%.

With `COc1cc(C(=O)OCCCCCCCCCCC[P+](c2ccccc2)(c2ccccc2)c2ccccc2)ccc1O`, the growth was -40.8% (active). For `COc1ccc(C(=O)/C=C/c2cccc([N+](=O)[O-])c2)c(OC)c1`, the growth is 7.98% (active). Regarding `COc1ccc(/C=C/C(=O)c2ccc(B(O)O)cc2)cc1O`, the growth is 20.2%. On to `CCOc1ccc(/C=C/C=N/NC(N)=S)cc1`, for which the growth was 43.5%. Consider `CCN1C(=O)N(CC)C2Nn3c(s/c(=C\c4cccc(F)c4)c3=O)=NC21` (stereo not given), for which the growth was 54.7%. Take `CC1=CNNc2c3ncnc-3ncn21`: the growth was 111%. For `C=C1C(=O)O[C@H]2[C@H]1CC/C(Cn1cc(-c3ccsc3)nn1)=C\CC[C@@]1(C)O[C@@H]21`, the growth is -72.6% (active). For `NC(N)=NC(N)=Nc1ccccc1-c1ccccc1`, the growth was 110%. For `COC(=O)c1ccc2nc(-c3cc4ccccc4n3C)n(CCCCOc3cc4c(cc3OC)C(=O)N3CCC[C@H]3C=N4)c2c1`, the growth was 2.44% (active). The value for `C=C1C(=O)O[C@H]2[C@H]1CC/C(COC(=O)NCCc1ccc(Br)cc1)=C\CC[C@@]1(C)O[C@@H]21` was 4.4% (active); that for `COc1cc(/C=C2\CCCC3=C2N=C2SC(C)=NN2C3c2cc(OC)c(OC)c(OC)c2)cc(OC)c1OC` (stereo not given) was 12.5%. Consider `O=C1N=C(c2c(-c3[nH]c(=O)c4ccc(Br)cc4c3O)c(O)c3ccccc3c2O)C(=O)c2cc(Br)ccc21`, for which the growth is -35.2% (active).

As for `Cc1ccc2nc(-c3c(N)n[nH]c3CCCO)[nH]c(=O)c2c1`, the growth was 94.5%. Consider `CC1CCc2c(sc(NC(=O)CSc3nnc4ccccn34)c2C(N)=O)C1` (stereo not given), for which the growth was 96%. For `COC(=O)[C@H]1[C@H](OC)[C@@H](OC(=O)/C=C/c2ccncc2)CC2CN3CCc4c([nH]c5cc(OC)ccc45)[C@@H]3C[C@@H]21` (stereo not given in full), the growth was 55.9%. Turning to `O=C(OCCCCOC(=O)n1cnc2ccccc21)n1cnc2ccccc21`, the growth is 96.7%.

Consider `COc1cc(NCCCN=C(N)NC(N)=NC(C)C)c2ncccc2c1`, for which the growth is -52.9% (active). In the case of `O=C1Nc2ccc(Br)cc2C1=N/C=c1\[nH]c(=O)/c(=C/c2ccc(Cl)cc2)s1`, the growth is 86.6%. For the compound `CCCCCCC[C@@H](O)CC(=O)N[C@H](CCCCN)C(=O)N[C@H](Cc1c[nH]c2ccccc12)C(=O)NC(CCCCN)C(=O)N[C@H](CC(C)C)C(=O)N[C@H](Cc1ccccc1)C(=O)N[C@H](CCCCN)C(=O)N[C@H](CCCCN)C(=O)N[C@H](CC(C)C)C(=O)N1CCCC1C(=O)N[C@H](CCCCN)C(=O)N[C@H](Cc1ccccc1)C(=O)N[C@H](CC(C)C)C(=O)N[C@H](Cc1c[nH]cn1)C(=O)N[C@H](CC(C)C)C(=O)N[C@H](C)C(=O)N[C@H](CCCCN)C(=O)N[C@H](CCCCN)C(=O)N[C@H](Cc1ccccc1)C(=O)O` (stereo not given in full), the growth was -23.8% (active). `COc1ccc(Cn2cc(COc3cc(/C=C/C(=O)c4cc(OC)c(OC)c(OC)c4)ccc3OC)nn2)cc1`: the growth was 21.3%. Turning to `COc1cc(-c2cc(/C=C3\CCCCC3=O)[nH]n2)cc(OC)c1OC`, the growth is 92.5%.

For `Nc1c(C(=O)c2ccc(F)cc2)sc2nc3c(cc12)CCCC3`, the growth is 80.4%.

With `Cc1ccnc2nc(C(=O)OCC(=O)Nc3ccc(-c4ccccc4)cc3)nn12`, the growth was 105%.

Take `COc1cccc(NC(=O)c2sc3nc4c(cc3c2N)CCCC4)c1`: the growth was 13.2%. As for `Cc1cccc2cc(/C=C/C(=O)/C=C/c3ccc(Cl)cc3)c(=O)[nH]c12`, the growth was 9.87% (active).

`CC1Cc2c(N(C)C)ncnc2N(C)c2ccc(Cl)cc21` (stereo not given): the growth is 15.2%.

The record behind these values is PubChem BioAssay (NCI).
